Sampled rows, rich in hits. Any-hit rate of the full collection: about 7.2%.
ALR inh: blocks human ALR sulfhydryl oxidase activity; P55789; purified ALR, DTT oxidation, H2O2 HRP-luminol luminescence; inhibition, % (test concentration not listed); 290,000 compounds, 3.8% hits; AID 485317;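 active means mean replicate inhibition above about 79%, with every replicate also reaching it, limit read from the data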
VLA-4 inh: inhibition in a human VLA-4 binding assay. inhibition, % (about 7 µM as worked out from the volumes in the protocol). 330,000 compounds, 0.2% hits. VLA-4 expressing cells, ligand binding flow cytometry; in the data active means inhibition above about 50%
Bfl-1 A1 inh: inhibitors of the anti-apoptotic protein A1, read as caspase activation; MEF A1-2A-BIM cells, Caspase-Glo 3/7 luminescence, 3 h; percent of clofoctol response, vehicle zero; caspase activation, % (concentration not given with the values); 330,000 compounds, 0.066% hits; AID 2462;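 active means over half of replicate activation scores above 10%, or exactly half above 10 with the replicate mean above 10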
Mot1-301 SUMO: blocks SUMOylation pathway, rescuing yeast Mot1-301 growth | S. cerevisiae Mot1-301 growth rescue, ATP luminescence, 38.5C; percent above DMSO median, 100 means doubled | growth rescue, % at 18.8 µM | 320,000 compounds, 1% hits | AID 2716;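 active means every valid replicate shows activation above 250% relative to neutral control wells; inactive means the rest, any valid replicate at or below 250%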
Efflux pump inh: antifungal efflux pump inhibition, Nile Red retention; S. cerevisiae Candida pump triplex; inhibition, % at 10 µM; 330,000 compounds, 0.44% hits; AID 485275;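 active means plate passing quality check with inhibition over a set limit, or well fluorescence over plate mean plus 4 SD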;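 further: Nile Red retained in pooled yeast measured as flow cytometry median fluorescence; higher means more Nile Red kept so more efflux inhibition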
AHR activator: human AHR activation | P35869 | AHR-responsive luciferase reporter cells, luminescence | activation, % at 5 µM | 320,000 compounds, 2.5% hits | AID 2796; in the data active means activation above about 47%
Yeast Mot1 SUMO: inhibits SUMO pathway, affecting Mot1-301 yeast growth; growth activity, percent, % at 42 µM; shares compounds with Mot1-301 SUMO; 2,300 tested, under 10 active; S. cerevisiae Mot1-301 galactose growth, ATP luminescence, 24 h; -100 = growth of slx-deleted rescue strain; AID 493004;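 active means Signal drops as the depositor expects, and the fitted half-maximal dose is no more than ten times the top valid tested dose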;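 further: more negative values mean stronger growth rescue toward the control strain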
Each line names hits and unclear results; the compound was inactive in the other large screens (follow-up assays come after a bar, where shown).

COC(=O)c1ccc(Cn2nc(-c3cc(C)ccc3C)ccc2=O)cc1	none (no result: AHR activator)
O=C(COc1ccc([N+](=O)[O-])cc1)Nc1ccc(C(=O)NCc2cccnc2)cc1	Mot1-301 SUMO 481.2 | Yeast Mot1 SUMO inactive
Cc1ccc(N(C(C)C(=O)O)S(=O)(=O)c2c(C)n[nH]c2C)cc1 (centres undefined)	Mot1-301 SUMO 530.7 (no result: ALR inh) | Yeast Mot1 SUMO inactive
COc1ccc(/C=N/NC(=O)c2c(C)nc3ccccn23)cc1[N+](=O)[O-]	Mot1-301 SUMO 569 | Yeast Mot1 SUMO inactive
COc1cccc(C2CC(c3cccc(NS(C)(=O)=O)c3)=NN2C(=O)c2ccccc2)c1OC (centres undefined)	Mot1-301 SUMO 387 | Yeast Mot1 SUMO inactive
O=C(COc1ccccc1F)Nc1nnc(-c2ccncc2)s1	none
O=C(c1ccc(CS(=O)Cc2ccc(Cl)cc2)o1)N1CCN(c2cccc(Cl)c2)CC1 (centres undefined)	none
CCOC(=O)C1C(=O)NC(SCC(=O)Nc2nccs2)=C(C#N)C1c1ccccc1OCC (centres undefined)	Mot1-301 SUMO 633.0 | Yeast Mot1 SUMO inactive
CC(NC(=O)C12CC3CC(CC(O)(C3)C1)C2)c1ccccc1 (centres undefined)	Mot1-301 SUMO 409 | Yeast Mot1 SUMO inactive
O=C(NN1CCOCC1)c1ccc(S(=O)(=O)N2CCCCC2)cc1	none
CN(C/C=C/c1ccccc1[N+](=O)[O-])Cc1ccccc1	Mot1-301 SUMO 372 | Yeast Mot1 SUMO inactive
O=C(O)/C=C\C(=O)NC1CCCCC1	Mot1-301 SUMO 509.1 | Yeast Mot1 SUMO inactive
C/C=C/C(=O)OCC(=O)Nc1nc2ccc(C)cc2s1	Mot1-301 SUMO 360.6 | Yeast Mot1 SUMO inactive
CCn1c(CSCc2ccc(F)cc2)nnc1SCC(=O)NCc1ccccc1	Mot1-301 SUMO 924.1 | Yeast Mot1 SUMO inactive
C#CCONC(=O)c1cc(OCC(F)(F)F)ccc1OCC(F)(F)F	none (no result: Mot1-301 SUMO)
COC(=O)c1cc(C(=O)Nc2nnc(CC(C)C)s2)cc([N+](=O)[O-])c1	none
NNC(=O)c1cnn(-c2ccccc2)c1-n1cccc1	none
CC[C@H]1c2[nH]c3ccccc3c2C[C@@H]2C(=O)N(c3ccc(F)cc3)C(=O)N21	none
O=C(N/N=C1/SCC(=O)N1Cc1ccco1)c1ccccc1F	none
COc1cc(C(=O)Nc2ccc(NC(C)=O)cc2)ccc1OCc1ccccc1	none
COc1ccccc1C(=O)NC(=O)COC(=O)Cc1ccccc1[N+](=O)[O-]	Mot1-301 SUMO 617 | Yeast Mot1 SUMO inactive
O=c1cnc2ccccc2n1Cc1ccccc1C(F)(F)F	Mot1-301 SUMO 515 | Yeast Mot1 SUMO inactive
O=C(CCNC(=O)Cn1ccc2ccccc2c1=O)NCc1ccccn1	none
Cc1sc(NC(=O)c2ccco2)c(C(c2ccc(F)cc2)N2CCN(C)CC2)c1C (centres undefined)	Mot1-301 SUMO 405.4 (no result: ALR inh) | Yeast Mot1 SUMO inactive
Oc1c(Br)cc(Br)cc1/C=N/n1c(-c2ccccc2)n[nH]c1=S	Mot1-301 SUMO 643.7 (no result: ALR inh) | Yeast Mot1 SUMO inactive
COc1ccc(-c2noc(CN(C)Cc3ccc(C)o3)n2)cc1	none
CCOc1ccccc1N(C(=O)c1snc(C(N)=O)c1N)C(CC)C(=O)NC1CCCC1 (centres undefined)	Mot1-301 SUMO 577.5 (no result: ALR inh) | Yeast Mot1 SUMO inactive
N#Cc1ccc(C23CC4(C2)[C@H](CN(Cc2ccc(C(F)(F)F)cc2)[C@@H]4c2ccccc2)C3c2ccc(C(F)(F)F)cc2)cc1 (some centres undefined)	Mot1-301 SUMO 427.5 | Yeast Mot1 SUMO inactive
COc1ccc(/C=N/Nc2cc(C)nc(N3CCOCC3)n2)c(OC)c1	none
O=C1[C@@H](Oc2ccccc2)[C@@H](c2cnc3ccccc3c2)N1c1ccccc1	none (no result: ALR inh, VLA-4 inh, Bfl-1 A1 inh, Mot1-301 SUMO, AHR activator)
COc1cccc(S(=O)(=O)Nc2cccc(C(=O)N3CCOCC3)c2)c1	Mot1-301 SUMO 477.8 | Yeast Mot1 SUMO inactive
Cc1ccc(N(CC(=O)NCC2CCCO2)C(=O)CCC(=O)Nc2cc(C)on2)cc1 (centres undefined)	none
OCCc1c[nH]c2cc(F)ccc12	Mot1-301 SUMO 566 | Yeast Mot1 SUMO inactive
CCCCn1c2c(c(=O)n(C)c1=O)C(c1ccc(OC)cc1)N1CCCCCC1=N2 (centres undefined)	Mot1-301 SUMO active | Yeast Mot1 SUMO inactive
CO/N=C/c1ccc(Oc2ccc(C)cc2)nc1	Mot1-301 SUMO 494.6 | Yeast Mot1 SUMO inactive
CCNC(=O)COc1ccc(S(=O)(=O)Nc2ccccc2)cc1	Mot1-301 SUMO 798.3 | Yeast Mot1 SUMO inactive
CCNC(=S)NNC(=O)c1ccccc1OC(F)F	none

Source: PubChem
